High-throughput results deposited in PubChem BioAssay by Sanford-Burnham Center for Chemical Genomics.
Compounds with a hit are over-represented: about 31% of the library has one in this group of screens.
PLAP activator – PLAP enzyme activators, biochemical, luminescence, HTS. Alkaline phosphatase, placental type (Homo sapiens), P05187. purified PLAP enzyme, luminescent substrate read-out; stronger effect = higher value. activation fold at 20 µM. 1.2% of 96,000 active. AID 696, 2007; in the data active means activation fold above about 2
Target sequence (P05187 whole entry, looked up): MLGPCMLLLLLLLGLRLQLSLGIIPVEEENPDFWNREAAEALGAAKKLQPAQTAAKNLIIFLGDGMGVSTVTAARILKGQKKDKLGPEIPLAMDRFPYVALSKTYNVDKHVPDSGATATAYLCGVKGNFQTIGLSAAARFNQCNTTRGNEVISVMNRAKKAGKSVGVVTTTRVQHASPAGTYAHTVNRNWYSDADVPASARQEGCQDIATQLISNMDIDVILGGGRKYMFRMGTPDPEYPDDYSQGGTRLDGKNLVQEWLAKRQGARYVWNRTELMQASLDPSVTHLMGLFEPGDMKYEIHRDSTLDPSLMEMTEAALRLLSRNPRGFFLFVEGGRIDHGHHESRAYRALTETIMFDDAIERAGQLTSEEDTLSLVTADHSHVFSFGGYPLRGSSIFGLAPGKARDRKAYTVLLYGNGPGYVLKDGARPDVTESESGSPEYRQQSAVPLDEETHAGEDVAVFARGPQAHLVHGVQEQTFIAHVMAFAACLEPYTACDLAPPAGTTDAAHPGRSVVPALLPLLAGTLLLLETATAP
CYP2C19 inh – blockers of cytochrome P450 2C19 activity – biochemical, luminescence, ADME assay, primary screen. P33261. CYP2C19 Supersomes, luciferin-H EGE luminescence, 30 min. inhibition, % at 5 µM. 21% of 96,000 active;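 active means CYP2C19 inhibition above a set limit at 5 µM in the primary screen, cut at about 50% in these data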;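 further: plate controls were negative control wells for no effect and 2.5 mM tranylcypromine positive control for full effect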
CYP2C9 inh – blockers of cytochrome P450 2C9 activity – biochemical, luminescence, ADME assay, primary screen. CYP2C9 Supersomes, luciferin-H conversion. inhibition, % at 5 µM. 20% of 96,000 active;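 active means blocking of liver enzyme CYP2C9 beyond about 50% at 5 µM, limit read from the data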
CYP2C19 activ – human CYP2C19 activators, primary screen, biochemical, luminescence; Cytochrome P450 2C19 (Homo sapiens), P33261; activation factor at 5 µM; 96,000 tested, under 10 active; recombinant CYP2C19, luciferin-H EGE luminescence; stronger effect = higher value; 0 = fully inhibited enzyme, 1 = untreated enzyme; AID 1025, 2008;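 active means activation factor of at least 2 at 5 µM in the primary screen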;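 further: 0 = wells with 2.5 mM tranylcypromine and 1 = vehicle-only wells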
CYP2C9 act – human CYP2C9 activators, primary screen, biochemical, luminescence. activation factor at 5 µM. 1.4% of 96,000 active. recombinant CYP2C9, luciferin-H conversion; stronger effect = higher value; factor 1 = untreated enzyme, 0 = blocked;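 active means activation factor of 2 or more for CYP2C9 at a 5 µM dose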;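 further: 0 = sulfaphenazole-blocked wells and 1 = vehicle-only wells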
* marks the source's active call; other numbers are inactive results; x = no result shown.

SMILES	PLAP activator	CYP2C19 inh	CYP2C9 inh	CYP2C19 activ	CYP2C9 act
c1ccc(N(c2ccccc2)c2nc(-n3ccnc3)nc(-n3ccnc3)n2)cc1	0.9	17.8	2.6	0.8	1
CCC(C)NS(=O)(=O)c1ccc(OCC(=O)Nc2ccc3c(c2)OCCO3)cc1 (stereo not given)	0.8	40.3	60.0*	0.6	0.4
Cc1oc2c(C)c(O)ccc2c(=O)c1-c1ccc2ccccc2n1	1.1	-13.3	15.1	1.1	0.8
Cc1ccc(C2CC(=O)NC(SCCC(C)C)=C2C#N)cc1 (stereo not given)	0.9	41.4	55.8*	0.6	0.4
COc1cc(-n2cnnn2)ccc1S(=O)(=O)N1CCOCC1	1.1	-4.1	-3.3	1	1
Cc1sc2nc(CSc3nnc(Cc4cccs4)n3C3CCCCC3)[nH]c(=O)c2c1C	1.4	30.0	24.2	0.7	0.8
COC(=O)c1ccccc1NC(=S)NC(=O)c1ccccc1	0.8	56.1*	25.0	0.4	0.8
Cc1c(Cc2ccccc2)c(=O)oc2cc(OC(=O)c3ccccc3)ccc12	0.9	60.3*	39.8	0.4	0.6
CC(C)CC(=O)N1CCN(S(=O)(=O)c2ccc(F)cc2)CC1	0.9	25.4	18.8	0.7	0.8
COC(=O)c1sc(N)nc1C(C)(C)C	1.1	36.6	9.4	0.6	0.9
CCOC(=O)c1c(NC(=O)C2c3ccccc3Oc3ccccc32)sc(C(N)=O)c1C	0.8	45.6	78.4*	0.5	0.2
O=C1C2CC=CCC2C(=O)N1c1ccc(OCC(O)Cn2nnc3ccccc32)cc1 (stereo not given)	1.2	16.3	39.5	0.8	0.6
Nc1nc(SCC(=O)N2N=C3/C(=C/c4ccco4)CCCC3C2c2ccco2)n[nH]1 (stereo not given)	2.1*	50.7*	35.5	0.5	0.6
CN1/C(=C/C(=O)c2cccs2)Sc2ccccc21	0.7	38.8	8.0	0.6	0.9
Cc1cnc(C(=O)Nc2ccc(C(=O)N3CCCCC3)cc2)cn1	1.1	26.8	-0.5	0.7	1
CCC1CCCCN1CCCNC(=O)COc1cc(=O)n(C)c2ccccc12 (stereo not given)	1	-4.0	3.3	1	1
O=C(OCc1nnc(-c2ccccc2)o1)C1CCN(S(=O)(=O)c2cccs2)CC1	0.8	38.3	79.0*	0.6	0.2
O=C(CCc1nc(-c2ccccc2F)no1)NCCN1CCc2ccccc2C1	1.5	60.2*	41.9	0.4	0.6
O=C(CN(CCc1ccccc1)C(=O)CN1C(=O)COc2ccccc21)NCc1ccco1	1	36.5	30.2	0.6	0.7
COc1ccc(S(=O)(=O)NCCN2CCOCC2)c2ccccc12	1.5	92.2*	-63.5	0.1	1.6
CC1CCC(C(=O)NC(C(=O)NCCN2CCC(C)CC2)C(C)C)CC1 (stereo not given)	1.6	-6.8	2.0	1.1	1
CC(C)(C)C(=O)Oc1cc(N)n(S(=O)(=O)c2ccc(F)cc2)n1	0.9	59.0*	75.1*	0.4	0.2
COc1ccc(CNC(=O)CCCCCn2c(SCC#N)nc3cc4c(cc3c2=O)OCO4)cc1	2.1*	48.3	93.6*	0.5	0.1
CC(=O)Nc1cccc(N2C(=O)CC(Cc3ccccc3)C2=O)c1 (stereo not given)	1	19.2	-41.0	0.8	1.4
Cc1cc(C(=O)NCc2ccccc2F)cs1	1.1	30.1	-10.0	0.7	1.1
SMILES	PLAP activator	CYP2C19 inh	CYP2C9 inh	CYP2C19 activ	CYP2C9 act
CC(=O)c1ccc2c3c(ccc(O)c13)CC2	1.2	32.1	-142.2	0.7	2.4*
COc1cccc(-c2nn(C)c3sc(C(=O)Nc4ccc5c(c4)OCCO5)cc23)c1	1.1	14.5	48.8	0.9	0.5
COc1ccc2c(c1)c1nc3ccccc3nc1n2CCn1c(=O)oc2ccccc21	0.8	33.8	22.8	0.7	0.8
O=C(NCc1ccccc1)N(Cc1cc2cc3c(cc2[nH]c1=O)OCO3)CC1CCCO1 (stereo not given)	0.9	7.5	0.5	0.9	1
NC1=NS(=O)(=O)NC1c1cccc(Cl)c1 (stereo not given)	1	-9.3	-6.0	1.1	1.1
COc1ccc(-c2noc(C3CCCN(S(=O)(=O)c4ccc(C)c(Cl)c4)C3)n2)cc1OC (stereo not given)	1.2	67.6*	56.6*	0.3	0.4
OC(CC1CC12c1ccccc1-c1ncccc12)(c1ccccc1)c1ccccc1 (stereo not given)	1.5	92.5*	96.9*	0.1	0
O=C(c1ccco1)N1CCN(/C(=N/S(=O)(=O)c2cccs2)c2ccccc2Cl)CC1	1.4	35.7	36.9	0.6	0.6
CC1CCc2sc3ncnc(N4CCOCC4)c3c2C1 (stereo not given)	1.5	95.5*	60.7*	0	0.4
CCOC(=O)CNS(=O)(=O)c1cc(-c2n[nH]c(=O)c3ccccc23)ccc1C	1.1	50.2*	64.8*	0.5	0.4
CCOC(=O)c1cnc2ccccc2c1NCCc1ccc(OC)c(OC)c1	1	74.7*	82.6*	0.3	0.2
Cc1cc(C)n(-c2ncnc3sc4c(c23)CC(C)CC4)n1 (stereo not given)	1.4	88.1*	49.3	0.1	0.5
CN(Cc1nc(-c2ccccn2)no1)S(=O)(=O)c1ccc(Cl)cc1	0.9	21.9	13.9	0.8	0.9
CCn1ncc(C2=NOC(C(=O)Nc3cnn(C45CC6CC(CC(C6)C4)C5)c3)C2)c1C (stereo not given)	1.4	10.3	11.4	0.9	0.9
Cc1ccccc1-c1nnn(CC(=O)N2CCN(S(=O)(=O)c3ccc(Cl)cc3)CC2)n1	1.6	61.8*	19.5	0.4	0.8
O=[N+]([O-])c1ccc(Sc2nccn2Cc2ccccc2)cc1	1	95.6*	70.3*	0	0.3
CCOC(=O)N1CCC(NC(=O)c2cc(C)c3c(C)nn(-c4ccccc4)c3n2)CC1	1.1	1.3	-13.2	1	1.1
Cc1ccccc1N(CC(=O)NCc1ccncc1)S(C)(=O)=O	1.3	97.0*	86.0*	0	0.1
O=C(COc1ccc(S(=O)(=O)NC2CCCCC2)cc1Cl)N1CCN(c2ccccc2)CC1	1.5	67.8*	100.1*	0.3	0
O=C(CCc1ccccc1)Nc1nncs1	1.3	7.7	-4.5	0.9	1
CCN(CC)S(=O)(=O)c1ccc(NCc2ccccc2)nc1	0.8	63.5*	76.6*	0.4	0.2
CC(C)CC(=O)O/N=C1\C(=O)N(Cc2ccc(Cl)cc2)c2ccc([N+](=O)[O-])cc21	1	64.7*	58.0*	0.4	0.4
COc1ccc(NC(=O)CSc2nccc(C)n2)cc1	0.9	50.7*	-4.5	0.5	1
COc1cc(NC(C)C(=O)N2CC(C)OC(C)C2)cc(OC)c1 (stereo not given)	0.9	-32.3	-34.7	1.3	1.3
CCOC(=O)Cc1csc(NC(=O)c2ccc(Br)o2)n1	1.1	44.9	59.9*	0.6	0.4
COc1ccc(CCNC(=O)COC(=O)c2ccco2)cc1OC	0.8	-0.9	-9.6	1	1.1
COc1ccc(S(=O)(=O)Nc2ccccc2C)cc1	1	99.5*	51.0*	0	0.5
CCS(=O)(=O)N1CCN(C2CCC(C)CC2)CC1 (stereo not given)	1.2	-2.0	-12.8	1	1.1
Cc1cc(C)c(NC(=O)CSc2nnc(SCC(=O)Nc3c(C)cc(C)cc3C)n2N)c(C)c1	1	67.8*	14.6	0.3	0.9
